Screening results: PubChem BioAssay, National Center for Advancing Translational Sciences (NCATS)
ALOX15B inhib = qHTS Assay for Inhibitors of 15-hLO-2 (15-human lipoxygenase 2); actives 0.56% (n = 110,000); purified 15hLO-2, xylenol orange hydroperoxide absorbance; Potency, µM (series often up to 57.1 µM), usual class: inhibitors; AID 881, 2007; Polyunsaturated fatty acid lipoxygenase ALOX15B (Homo sapiens), O15296; also: nearly all actives have a fitted effect of over 60% in size
Target sequence (O15296 whole entry, looked up): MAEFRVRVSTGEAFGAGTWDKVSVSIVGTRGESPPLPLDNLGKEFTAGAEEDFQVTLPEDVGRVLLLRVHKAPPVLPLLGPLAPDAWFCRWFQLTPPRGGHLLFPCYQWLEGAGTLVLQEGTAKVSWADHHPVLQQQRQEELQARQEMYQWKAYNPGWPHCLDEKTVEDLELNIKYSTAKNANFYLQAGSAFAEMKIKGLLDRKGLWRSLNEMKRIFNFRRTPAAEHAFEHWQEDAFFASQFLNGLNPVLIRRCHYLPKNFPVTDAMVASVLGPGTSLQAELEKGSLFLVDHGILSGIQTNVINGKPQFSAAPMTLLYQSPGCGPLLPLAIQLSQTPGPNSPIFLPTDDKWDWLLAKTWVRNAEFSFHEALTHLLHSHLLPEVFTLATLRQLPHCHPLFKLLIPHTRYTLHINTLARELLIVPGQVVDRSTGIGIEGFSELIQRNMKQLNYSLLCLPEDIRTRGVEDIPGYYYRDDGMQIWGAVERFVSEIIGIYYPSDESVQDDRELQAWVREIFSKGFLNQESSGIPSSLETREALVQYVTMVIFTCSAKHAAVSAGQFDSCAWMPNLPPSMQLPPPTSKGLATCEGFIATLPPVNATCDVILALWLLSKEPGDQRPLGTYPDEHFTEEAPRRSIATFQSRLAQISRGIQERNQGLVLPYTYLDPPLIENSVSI
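Purified human 15hLO-2 (50 nM final) preincubated with compounds 15 min at room temperature in 25 mM Hepes pH 7.5, 0.01% Triton X-100, then 45 uM arachidonic acid added for 90 min; hydroperoxide detected via ferrous/xylenol orange, 573/405 nm absorbance ratio.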
ALOX12 inhib = qHTS Assay for Inhibitors of 12-hLO (12-human lipoxygenase); actives 0.12% (n = 150,000); purified 12-hLO, xylenol orange hydroperoxide absorbance; Potency, µM (series often up to 57.1 µM), usual class: inhibitors; also: nearly all actives have a fitted effect of over 55% in size
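Purified human 12hLO (150 nM), preincubated 15 min with compound, then 40 uM arachidonic acid for 30 min, room temperature, Hepes pH 7.0 with 0.01% Triton X-100. Hydroperoxide detected by ferrous iron/xylenol orange; 573/405 nm absorbance ratio gives reaction progress.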
Of the large screens only hits and unclear results are named; the others gave an inactive call. This excerpt belongs to a sample that is enriched for hits. Calls follow the shape of the dose curve; as a rule, active = well fitted curve in the direction sought with a large enough effect; inconclusive = small, poorly fitted or top-dose-only effect, or another doubt; inactive = no such curve, though single readings can be large; an effect the other way counts as inactive or inconclusive.

Cc1cc(-c2ccc(N=Nc3cc(S(=O)(=O)O)c4ccccc4c3N)c(C)c2)ccc1N=Nc1cc(S(=O)(=O)O)c2ccccc2c1N	ALOX15B inhib 3.2µM, ALOX12 inhib inconclusive
COc1ccc(OC)c(C2SCCN2S(C)(=O)=O)c1 (stereo not given)	none
Cc1ccc(S(=O)(=O)Nc2nc(C)c(NC(=O)OCCCl)s2)cc1	none
Cc1ccc(N=Nc2c(O)ccc3cc(S(=O)(=O)O)ccc23)cc1	none
COc1ccc2c(c1)CCC1C2CC[C@]2(C)[C@H](NCCCCCCN3C(=O)C=CC3=O)CC[C@@H]12 (stereo not given in full)	none
Cc1ccc(S(=O)(=O)Nc2nc(C)c(NC(=O)Nc3ccc(Cl)cc3Cl)s2)cc1	ALOX15B inhib inconclusive, ALOX12 inhib 7.1µM
CCOc1ccc(NS(=O)(=O)c2ccc3[nH]cc(C(=O)N(CC)CC)c(=O)c3c2)cc1	ALOX12 inhib 16µM
CCCCCCCCCCCCCCCC(=O)NC[C@@H](COP(=O)([O-])OCC[N+](C)(C)C)OCC	none
c1ccc2sc(N3CCOCC3)nc2c1	none
Cn1c(=O)c2c(nc(/C=C\c3cccc(Cl)c3)n2C)n(C)c1=O	none
O=c1cc(-c2cccc(O)c2O)oc2ccccc12	ALOX15B inhib 16µM, ALOX12 inhib inconclusive
Cc1[nH][nH]c(=O)c1C(c1ccc(-c2ccc(Cl)cc2Cl)o1)c1c(C)[nH][nH]c1=O	none
O[Si@](CCCN1CCCCC1)(c1ccc(F)cc1)C1CCCCC1	none
Cc1cn(C2OC(COC(=O)c3ccccc3)C(OC(=O)c3ccccc3)C2OC(=O)c2ccccc2)c(=O)[nH]c1=O (stereo not given)	none (no result: ALOX15B inhib)
CCN(c1ccccc1)S(=O)(=O)c1ccc(NC(=S)NC(=O)c2cccs2)cc1	ALOX15B inhib inconclusive, ALOX12 inhib 25.1µM
CC(=O)Nc1ccc(N/C=C/C(=O)c2ccco2)cc1	none
C[C@@H]1C(=O)N(C)C(=O)c2nc[nH]c21	none
NS(=O)(=O)c1ccc(NC(=O)N2c3ccccc3Sc3ccccc32)cc1	ALOX15B inhib inconclusive, ALOX12 inhib 16µM
O=C(O)/C=C\c1c2ccc(=O)c(O)c-2oc2c(O)c(O)ccc12	ALOX15B inhib inconclusive
CCOC(=O)c1ccc(NC(=S)NCCC2=CCCCC2)cc1	ALOX12 inhib 25µM (no result: ALOX15B inhib)
O=C(O)c1ccccc1NS(=O)(=O)c1ccc(Cl)c(Cl)c1	none (no result: ALOX15B inhib)
O=c1cc(-c2ccc(O)cc2)oc2cc(O)cc(O)c12	none
Cc1nc(-c2ccc(O)c(O)c2)cs1	ALOX15B inhib inconclusive
c1cc(CSSCc2ccncc2)ccn1	none
O=[N+]([O-])c1ccc(NNC(=S)Nc2ccccc2)cc1	ALOX15B inhib 4µM, ALOX12 inhib inconclusive
CC1CCN(S(=O)(=O)c2ccc(NC(=O)N3c4ccccc4Sc4ccccc43)cc2)CC1	none
Oc1ccc(-c2csc(-c3ccccc3)n2)cc1O	ALOX15B inhib 4µM, ALOX12 inhib 13µM
Cc1cccc(NC(=S)/N=C(\N)Nc2nc(C)c3cc(C)ccc3n2)c1	none (no result: ALOX15B inhib)
CCOC(=O)c1c(C)nc2c(c1-c1cc(OC)ccc1OC)C(=O)c1ccccc1-2	none
Cc1cccn2c(=O)c3cc(C(=O)NC4CCCC4)c(=N)n(C4CCCC4)c3nc12	none
O=C(O)CCNc1ccccc1C(=O)O	none
Cc1ccc(/C=N/NC(=O)CNC(=O)COc2ccccc2)cc1	none (no result: ALOX15B inhib)
O=C(O)CCCN1C(=O)/C(=C/c2ccc(-c3nc4ccccc4s3)o2)SC1=S	ALOX15B inhib 16µM
CCOC(=O)c1c2ccc(OCC(=O)N/N=C/c3ccc(C)cc3)cc2n2ccccc12	ALOX15B inhib 15.8µM
S=C([S-])NCCNC(=S)[S-].[Zn+2]	ALOX15B inhib inconclusive
O=C(NC(=S)Nc1ccc(S(=O)(=O)N2CCCCCC2)cc1)c1cccs1	none (no result: ALOX15B inhib)
CS(=O)(=O)N1N=C(c2ccco2)CC1c1ccccc1 (stereo not given)	none (no result: ALOX15B inhib)
[Cu].[O-]/N=C1/C(=[OH+])Nc2ccccc21.[O-]Nc1c(O)[nH]c2ccccc12	none
O=C(OCC1OC(OC(=O)c2cc(O)c(O)c(OC(=O)c3cc(O)c(O)c(O)c3)c2)[C@@H](OC(=O)c2cc(O)c(O)c(OC(=O)c3cc(O)c(O)c(O)c3)c2)C(OC(=O)c2cc(O)c(O)c(OC(=O)c3cc(O)c(O)c(O)c3)c2)C1OC(=O)c1cc(O)c(O)c(OC(=O)c2cc(O)c(O)c(O)c2)c1)c1cc(O)c(O)c(OC(=O)c2cc(O)c(O)c(O)c2)c1 (stereo not given in full)	ALOX15B inhib 1.58µM, ALOX12 inhib 0.562µM
Cc1cc(=O)c2c(O)c(O)ccc2o1	none
OC[C@@H]1O[C@@H](n2cnc3cncnc32)[C@@H](O)[C@H]1O	none
Nc1ccn([C@@H]2O[C@@H](CO)[C@@H](O)[C@H]2O)c(=O)n1	none
Cc1cc(C)cc(NC(=S)/N=C(\N)Nc2nc(C)c3ccccc3n2)c1	none (no result: ALOX15B inhib)
O=C(O)C12CC3(C(=O)O)CC(C(=O)O)(CC(C(=O)O)(C1)C3=O)C2=O	none
CN(C)CC(C)(C)CNC(=O)c1ccc(-n2c(=O)c(=O)[nH]c3ccccc32)cc1	none (no result: ALOX15B inhib)
N[C@H](CCCC(=O)O)C(=O)O	none
CCN1CCC[C@@H]1CNC(=O)c1c(O)c(Cl)cc(Cl)c1OC	none
NC(=S)NNC(N)=S	none
O[C@@H](c1cc(-c2ccccc2)nc2c1ccc1ccccc12)[C@@H]1CCCCN1	none
C=Cc1c(C)/c2[n-]/c1=C\c1[n-]c(c(CC)c1C)/C=c1\[n-]c3c(c1C)C(=O)C(C(=O)[O-])C=3c1[n-]c(c(C)c1CCC(=O)[O-])\C=2.[Cu].[Na+].[Na+] (stereo not given)	ALOX15B inhib 7.94µM, ALOX12 inhib inconclusive
OC1(c2cccc(C(F)(F)F)c2)CCN(c2ncnc3c2[nH]c2ccc(F)cc23)CC1	ALOX12 inhib 18µM
Cc1cc(=S)[nH]c2ccccc12	ALOX15B inhib inconclusive
O=c1c(-c2cc(F)cc(F)c2)nc2cnc(N3CCNCC3)nc2n1Cc1ccc(F)cc1	none (no result: ALOX12 inhib)
O=c1cc(-c2ccccc2O)oc2cc(O)ccc12	none
CCOC(=O)c1cc(C(=O)OCC)c(=O)[nH]c1C	none (no result: ALOX15B inhib)
COc1cc(N=c2ssnc2Cl)c(OC)cc1Cl	ALOX15B inhib 25.1µM, ALOX12 inhib 20µM
Cc1ccc(C)c(NS(=O)(=O)c2cc(C(=O)O)ccc2Cl)c1	none (no result: ALOX15B inhib)
Cc1ccc(NC(=S)/N=C(\N)Nc2nc(C)c3ccccc3n2)cc1C	ALOX12 inhib 5.6µM (no result: ALOX15B inhib)
CC(C)(C)C(=O)[C@H]([C@@H](c1ccccc1)N1CCOCC1)N1CCOCC1	none
O=[N+]([O-])c1cc(C(F)(F)F)ccc1NCCNC(=S)Nc1ccc(Cl)cc1	ALOX15B inhib 32µM, ALOX12 inhib inconclusive
S=C(Nc1ccc(Oc2ccc(NC(=S)NC3CCCCC3)cc2)cc1)NC1CCCCC1	ALOX12 inhib 1.3µM (no result: ALOX15B inhib)
CCCCN1CSC(=S)N(Cc2ccccc2)C1	none
CC(C)c1ccc(O)c(O)c(=O)c1 (tested in a mixture with another compound)	ALOX15B inhib 4µM, ALOX12 inhib inconclusive
OCCN(C=NC1=NN(c2cccc(C(F)(F)F)c2)CC1)CCO	ALOX15B inhib 25µM
N#CC1=C2SCN(Cc3ccccc3)CN2C(=O)CC1c1ccccc1F (stereo not given)	none
O=[N+]([O-])c1ccc(N2N=C(c3ccco3)CC2c2ccccc2)cc1 (stereo not given)	ALOX15B inhib 13µM
CCOC(=O)c1ccc(NC(=S)NC2CCCC2)cc1	none (no result: ALOX15B inhib)
O=C(Oc1ccccc1)n1c(=O)oc2ccc(Cl)cc21	none (no result: ALOX15B inhib)
Cc1cc(C)nc(/N=c2/ssnc2Cl)c1	none
NC(=S)NNc1cc(Cl)cc(Cl)c1	ALOX15B inhib 2.5µM, ALOX12 inhib inconclusive
N#Cc1c(-c2ccco2)c2c([nH]c1=S)CCCC2	none
